Results from ChEMBL document CHEMBL3988442, “University of Dundee, Small-Polar-MMV Screening Library” (2021).
For some assays here: Results with a measured potency or affinity are listed apart.

Columns and labels:
Set-up in all cases: scale not given: direction of the effect not stated beside the values
[1] = target: Protein translocase subunit SecA (Escherichia coli (strain K12)) (UniProt P10408); assay: Assay to Identify E. coli SecA ATPase Inhibitors; assay type: functional; conditions: 30 µM
Chain of Protein translocase subunit SecA (Escherichia coli (strain K12)) (P10408 whole entry): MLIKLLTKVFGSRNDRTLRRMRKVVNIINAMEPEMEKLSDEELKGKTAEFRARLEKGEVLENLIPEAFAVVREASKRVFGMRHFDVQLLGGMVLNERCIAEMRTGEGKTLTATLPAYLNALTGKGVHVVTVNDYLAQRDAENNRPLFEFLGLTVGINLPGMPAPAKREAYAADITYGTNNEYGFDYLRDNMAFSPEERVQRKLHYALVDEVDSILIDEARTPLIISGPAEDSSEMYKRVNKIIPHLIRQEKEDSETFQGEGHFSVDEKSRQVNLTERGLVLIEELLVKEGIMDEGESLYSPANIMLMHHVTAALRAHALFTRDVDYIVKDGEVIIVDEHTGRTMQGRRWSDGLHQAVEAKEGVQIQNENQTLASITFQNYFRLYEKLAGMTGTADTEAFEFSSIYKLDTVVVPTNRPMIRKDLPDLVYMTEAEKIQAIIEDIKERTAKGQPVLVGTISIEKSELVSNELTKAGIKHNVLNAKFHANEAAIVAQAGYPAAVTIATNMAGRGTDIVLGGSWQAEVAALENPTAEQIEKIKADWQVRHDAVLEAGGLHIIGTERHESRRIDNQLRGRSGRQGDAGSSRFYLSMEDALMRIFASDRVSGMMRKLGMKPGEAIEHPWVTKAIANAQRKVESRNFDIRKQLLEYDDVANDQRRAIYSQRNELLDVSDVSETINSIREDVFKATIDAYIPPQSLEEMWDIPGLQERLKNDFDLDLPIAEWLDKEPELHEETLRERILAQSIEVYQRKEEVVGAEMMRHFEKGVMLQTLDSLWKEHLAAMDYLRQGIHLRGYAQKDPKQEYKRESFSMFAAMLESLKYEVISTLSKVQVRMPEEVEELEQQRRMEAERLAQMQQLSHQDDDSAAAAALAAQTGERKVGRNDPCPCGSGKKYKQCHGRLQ

[2] = target: T1, Ubiquitin-activating enzyme e1, putative (Leishmania donovani (strain BPK282A1)) (UniProt E9BSI1); assay: Leishmania donovani Ubiquitin Activating Enzyme (LdE1); assay type: functional; conditions: 30 µM
T1 sequence (whole entry): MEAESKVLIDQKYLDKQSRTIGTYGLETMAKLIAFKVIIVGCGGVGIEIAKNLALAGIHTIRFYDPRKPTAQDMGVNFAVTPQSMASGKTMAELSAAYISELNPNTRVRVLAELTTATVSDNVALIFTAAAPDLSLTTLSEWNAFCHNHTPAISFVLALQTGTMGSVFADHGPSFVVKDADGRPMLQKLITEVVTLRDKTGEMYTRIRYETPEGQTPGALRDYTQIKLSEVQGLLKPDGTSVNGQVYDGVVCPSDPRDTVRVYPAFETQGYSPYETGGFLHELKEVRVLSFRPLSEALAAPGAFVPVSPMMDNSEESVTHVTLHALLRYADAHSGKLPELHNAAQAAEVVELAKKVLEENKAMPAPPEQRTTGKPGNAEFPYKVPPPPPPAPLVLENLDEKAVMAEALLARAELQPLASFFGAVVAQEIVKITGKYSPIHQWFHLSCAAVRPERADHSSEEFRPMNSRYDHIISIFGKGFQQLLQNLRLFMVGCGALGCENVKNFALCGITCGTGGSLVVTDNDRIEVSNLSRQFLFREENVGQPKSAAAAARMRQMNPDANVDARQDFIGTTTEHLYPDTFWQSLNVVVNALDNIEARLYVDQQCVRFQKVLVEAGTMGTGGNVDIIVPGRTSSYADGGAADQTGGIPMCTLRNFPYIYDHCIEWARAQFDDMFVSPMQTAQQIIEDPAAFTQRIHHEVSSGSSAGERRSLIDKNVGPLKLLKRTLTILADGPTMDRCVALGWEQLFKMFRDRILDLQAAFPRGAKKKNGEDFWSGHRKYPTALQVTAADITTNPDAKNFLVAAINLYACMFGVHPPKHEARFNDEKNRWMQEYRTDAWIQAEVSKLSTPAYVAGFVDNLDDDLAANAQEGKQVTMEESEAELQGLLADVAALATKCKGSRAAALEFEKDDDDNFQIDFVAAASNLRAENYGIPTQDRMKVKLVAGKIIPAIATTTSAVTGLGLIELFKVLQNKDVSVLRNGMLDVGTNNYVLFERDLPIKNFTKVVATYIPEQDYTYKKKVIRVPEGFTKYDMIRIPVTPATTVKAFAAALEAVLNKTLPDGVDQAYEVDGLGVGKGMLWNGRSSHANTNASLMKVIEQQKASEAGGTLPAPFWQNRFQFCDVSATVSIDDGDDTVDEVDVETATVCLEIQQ

[3] = target: AMP-activated protein kinase, AMPK (Homo sapiens) (UniProt P54646+O43741+P54619+Q9UGJ0+Q9Y478+Q13131+Q9UGI9); assay: AMP-dependent Kinase enzyme assay. An in vitro enzyme assay that detects ADP turnover that is directly proportional to AMPK activity. This uses naive AMPK that is activated during the assay with MK-8722; assay type: functional; conditions: 30 µM
[4] = target: Sialic acid-binding Ig-like lectin 9 (Homo sapiens) (UniProt Q9Y336); assay: Hs-Siglec9 ALPHAscreen SOP 20170721; conditions: 10 µM
Chain of Sialic acid-binding Ig-like lectin 9 (Homo sapiens) (Q9Y336 whole entry): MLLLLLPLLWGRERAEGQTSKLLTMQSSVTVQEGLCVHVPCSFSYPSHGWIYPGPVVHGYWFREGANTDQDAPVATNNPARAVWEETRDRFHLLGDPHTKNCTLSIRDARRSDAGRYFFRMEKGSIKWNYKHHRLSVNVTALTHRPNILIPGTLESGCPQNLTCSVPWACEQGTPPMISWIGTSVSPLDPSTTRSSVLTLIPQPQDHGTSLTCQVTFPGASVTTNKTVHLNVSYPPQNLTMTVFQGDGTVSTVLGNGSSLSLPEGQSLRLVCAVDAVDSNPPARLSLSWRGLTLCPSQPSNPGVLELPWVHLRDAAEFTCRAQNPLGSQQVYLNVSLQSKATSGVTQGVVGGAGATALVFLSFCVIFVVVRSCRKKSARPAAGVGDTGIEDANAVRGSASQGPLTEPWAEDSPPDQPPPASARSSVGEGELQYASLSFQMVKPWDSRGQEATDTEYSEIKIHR

Trypanosoma cruzi = assay: Trypanosoma cruzi phosphomannomutase and mannose-1-phosphate guanylyltransferase assay; assay type: functional; conditions: 10 µM
[5] = target: T2, Arginase-2, mitochondrial (Homo sapiens) (UniProt P78540); assay: in vitro enzyme assay to detect the production of urea directly proportional to the activity of Arginase II; assay type: functional; conditions: 33.3 µM; also: in the data most compounds retested in dose-response had high values
T2 sequence (whole entry): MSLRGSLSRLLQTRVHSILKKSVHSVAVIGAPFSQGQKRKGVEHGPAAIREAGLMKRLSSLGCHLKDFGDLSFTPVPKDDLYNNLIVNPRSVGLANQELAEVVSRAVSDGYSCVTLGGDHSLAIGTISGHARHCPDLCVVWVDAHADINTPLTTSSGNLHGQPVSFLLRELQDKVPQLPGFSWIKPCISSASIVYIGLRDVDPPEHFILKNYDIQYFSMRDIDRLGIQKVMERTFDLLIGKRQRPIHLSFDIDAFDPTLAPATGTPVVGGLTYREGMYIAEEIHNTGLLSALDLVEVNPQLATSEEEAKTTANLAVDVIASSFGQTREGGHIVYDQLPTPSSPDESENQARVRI

[6] = target: T3, Proteasome subunit beta (Trypanosoma cruzi) (UniProt O96673); assay: Trypanosoma cruzi proteasome chymotrypsin-like activity (TcProtChymo) assay.; also: in the data most compounds retested in dose-response had high values; assay type: functional; conditions: 9.37 µM
T3 sequence (whole entry): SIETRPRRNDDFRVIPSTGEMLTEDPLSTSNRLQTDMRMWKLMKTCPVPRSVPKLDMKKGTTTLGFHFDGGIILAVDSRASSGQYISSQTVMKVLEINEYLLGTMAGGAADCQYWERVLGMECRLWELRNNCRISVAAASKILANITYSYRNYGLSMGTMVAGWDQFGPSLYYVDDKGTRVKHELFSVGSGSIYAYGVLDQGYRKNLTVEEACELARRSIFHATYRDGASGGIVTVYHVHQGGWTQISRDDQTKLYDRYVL

Homo sapiens = species: Homo sapiens; assay: To identify inhibition of the IFN signalling (Jak-Stat) pathway via expression of an eGFP reporter gene under the control of an IFN-stimulated response element (ISRE) containing MxA promoter.; assay type: functional; conditions: 30 µM
[7] = target: T4, Tyrosyl-tRNA synthetase, putative (Trypanosoma cruzi (strain CL Brener)) (UniProt Q4DSP6); assay: Trypanosoma cruzi tyrosyl tRNA synthetase (TcYRS) _High Tyrosine SOP; assay type: functional; conditions: 30 µM; also: in the data most compounds retested in dose-response had high values
T4 sequence (whole entry): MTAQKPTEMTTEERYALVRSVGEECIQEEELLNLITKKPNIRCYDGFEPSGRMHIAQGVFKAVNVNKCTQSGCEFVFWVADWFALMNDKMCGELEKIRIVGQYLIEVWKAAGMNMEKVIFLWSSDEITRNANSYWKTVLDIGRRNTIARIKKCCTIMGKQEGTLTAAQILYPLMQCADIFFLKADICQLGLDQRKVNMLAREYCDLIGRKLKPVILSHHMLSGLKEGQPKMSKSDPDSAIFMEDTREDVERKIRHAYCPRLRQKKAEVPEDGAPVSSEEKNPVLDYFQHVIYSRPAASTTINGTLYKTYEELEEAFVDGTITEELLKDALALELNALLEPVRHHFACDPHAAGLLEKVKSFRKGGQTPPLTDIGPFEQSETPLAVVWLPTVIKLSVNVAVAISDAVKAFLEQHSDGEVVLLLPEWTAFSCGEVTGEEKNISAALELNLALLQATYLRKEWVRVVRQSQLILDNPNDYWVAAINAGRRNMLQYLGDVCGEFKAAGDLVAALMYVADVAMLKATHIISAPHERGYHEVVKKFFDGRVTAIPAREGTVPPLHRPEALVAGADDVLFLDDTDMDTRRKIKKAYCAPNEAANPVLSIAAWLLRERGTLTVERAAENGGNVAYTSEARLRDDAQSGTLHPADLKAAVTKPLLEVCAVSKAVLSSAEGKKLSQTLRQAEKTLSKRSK

[8] = target: T4, Tyrosyl-tRNA synthetase, putative (Trypanosoma cruzi (strain CL Brener)); assay: Trypanosoma cruzi tyrosyl tRNA synthetase (TcYRS) SOP; assay type: functional; conditions: 30 µM
[9] = target: Chromo domain-containing protein 1 (Saccharomyces cerevisiae (strain ATCC 204508 / S288c) (Baker's yeast)) (UniProt P32657); assay: ScCHD-1 Enzyme Inhibition Assay; assay type: functional; conditions: 30 µM; also: in the data most compounds retested in dose-response had high values
Chain of Chromo domain-containing protein 1 (Saccharomyces cerevisiae (strain ATCC 204508 / S288c) (Baker's yeast)) (P32657 whole entry, the tested form may be a part): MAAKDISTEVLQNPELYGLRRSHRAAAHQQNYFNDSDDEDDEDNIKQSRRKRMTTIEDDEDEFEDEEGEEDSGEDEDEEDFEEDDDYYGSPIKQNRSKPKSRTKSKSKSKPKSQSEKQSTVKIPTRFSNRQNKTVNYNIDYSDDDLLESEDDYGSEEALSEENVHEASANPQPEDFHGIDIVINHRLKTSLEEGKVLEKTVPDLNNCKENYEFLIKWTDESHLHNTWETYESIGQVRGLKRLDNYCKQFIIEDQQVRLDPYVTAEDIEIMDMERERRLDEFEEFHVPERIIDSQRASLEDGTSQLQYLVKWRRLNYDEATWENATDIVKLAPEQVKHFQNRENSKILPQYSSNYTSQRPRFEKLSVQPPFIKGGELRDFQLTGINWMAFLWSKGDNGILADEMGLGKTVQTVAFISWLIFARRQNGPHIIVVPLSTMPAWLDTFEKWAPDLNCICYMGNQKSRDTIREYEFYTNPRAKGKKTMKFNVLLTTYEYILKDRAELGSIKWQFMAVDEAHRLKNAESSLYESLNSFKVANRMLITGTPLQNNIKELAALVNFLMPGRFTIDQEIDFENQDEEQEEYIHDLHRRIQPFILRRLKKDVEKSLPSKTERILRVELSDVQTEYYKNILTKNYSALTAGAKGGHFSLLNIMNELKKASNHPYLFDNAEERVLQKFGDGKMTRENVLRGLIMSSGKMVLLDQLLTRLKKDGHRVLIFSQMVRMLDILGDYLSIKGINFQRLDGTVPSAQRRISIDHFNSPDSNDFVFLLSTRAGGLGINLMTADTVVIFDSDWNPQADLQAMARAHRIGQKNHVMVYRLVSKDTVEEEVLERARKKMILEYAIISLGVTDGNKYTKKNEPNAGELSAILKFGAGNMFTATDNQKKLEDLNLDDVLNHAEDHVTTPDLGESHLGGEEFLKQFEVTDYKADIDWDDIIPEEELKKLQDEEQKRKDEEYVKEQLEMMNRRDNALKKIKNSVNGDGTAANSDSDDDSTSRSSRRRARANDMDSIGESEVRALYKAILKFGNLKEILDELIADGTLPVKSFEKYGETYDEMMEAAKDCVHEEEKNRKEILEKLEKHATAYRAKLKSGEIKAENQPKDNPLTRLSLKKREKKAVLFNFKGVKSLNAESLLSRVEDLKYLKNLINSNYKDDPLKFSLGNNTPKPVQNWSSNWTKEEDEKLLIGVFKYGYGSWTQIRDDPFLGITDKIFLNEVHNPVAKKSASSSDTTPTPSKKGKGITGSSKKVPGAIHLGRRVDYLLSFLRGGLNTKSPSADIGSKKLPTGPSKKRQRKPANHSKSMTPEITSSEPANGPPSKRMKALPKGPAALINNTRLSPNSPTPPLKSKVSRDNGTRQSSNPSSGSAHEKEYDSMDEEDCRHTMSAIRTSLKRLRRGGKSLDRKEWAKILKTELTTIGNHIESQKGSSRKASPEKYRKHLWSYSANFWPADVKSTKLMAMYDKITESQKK

| SMILES | Percent Effect [1] | Percent Effect [2] | Percent Effect [3] | Percent Effect [4] | Percent Effect (Trypanosoma cruzi) | Percent Effect [5] | Percent Effect [6] | Percent Effect (Homo sapiens) | Percent Effect [7] | Percent Effect [8] | Percent Effect [9] |
| --- | --- | --- | --- | --- | --- | --- | --- | --- | --- | --- | --- |
| O=C(CC1CCCC1)NCCn1ccc(-c2ccncc2)n1 | -3.35% | 0% | 5.83% | 6.39% | -3.65% | 3.23% | 1.92% | 13.7% | -5.29% | 3.85% | 1.38% |
| CCN(CC)C(=O)CCc1c(C)nc2cc(O)nn2c1C | -1.3% | 0% | -288% | 0.0855% | -3.99% | -1.18% | 24.1% | 3.53% | 4.25% | 7.79% | -6.56% |
| CN(CC(N)=O)S(=O)(=O)c1ccc(F)cc1Cl | -4.21% | -5.48% | 0.145% | 5.52% | -0.794% | 0.399% | 6.59% | 16.6% | 13.5% | 21% | -3.16% |
| O=C(c1ccn(-c2cccc(Cl)c2)n1)N1CCN(C2CC2)CC1 | -11.5% | 10.4% | -3.12% | 2.64% | -4.49% | -1.78% | 27.5% | 29.6% | -0.971% | -4.88% | -3.18% |
| Cc1cccc(N2Cc3nc(=O)[nH]n3C2=O)c1 | 1.1% | 4% | 3.29% | -0.713% | -4.52% | -9.33% | 19.6% | -0.119% | 5.29% | 5.13% | -4.23% |
| CN(Cc1cscn1)C1CCCN(Cc2noc(C3CC3)n2)C1 (stereo not given) | -0.734% | 23.7% | -5.57% | -10.6% | 2.33% | 0.36% | 12.9% | 0.628% | 7.39% | 28.4% | -12.5% |
| Cc1csc(C2CCCN(C(=O)c3cc(Cl)c[nH]3)C2)n1 (stereo not given) | -4.24% | 5.41% | -0.992% | 9.99% | -5% | -2% | 3.96% | 19% | 14.3% | 13.6% | -2.75% |
| Cc1nn(C)c(N(C)C)c1CNC1CCc2c(F)cccc21 (stereo not given) | 0.322% | 13.2% | -5.14% | -4.54% | 4.89% | 5.75% | 17% | -1.05% | 6.37% | 17.1% | -6.66% |
| Cc1nc(C2CCN(C(=O)c3ccc(=O)n(C)c3)CC2)c2sccn12 | -2.51% | 4.05% | 3.65% | 3.19% | 1.58% | -3.02% | 10.4% | 3.58% | 3.23% | 6.49% | -13.8% |
| Cc1cc(N2CCCN(C(=O)Cc3ccc(O)c(Cl)c3)CC2)ccn1 | -3.42% | 13.7% | -3.37% | 6.51% | 2.18% | 0.399% | 22.2% | -10.9% | 8.33% | 18.5% | -1.79% |
